# Reference: PubChem BioAssay AID504834 (National Center for Advancing Translational Sciences (NCATS), 2011)
# Out of some 320,000 compounds screened, about 22,000 (6.9%) were called active. Another 27% or so got no clear call; they are omitted. For the sample, actives were picked, then their nearest neighbours and some compounds at random. Unmarked numbers belong to inactive results. Calls come from the whole dose curve; as a rule, active = well fitted inhibition curve with a large enough effect; inconclusive = small, poorly fitted or top-dose-only effect, or another doubt; inactive = no such curve, though single readings can be large or run the other way.
# Assay: Primary qHTS for delayed death inhibitors of the malarial parasite plastid, 96 hour incubation
# Details: P. falciparum luciferase reporter growth; series mostly up to 28.7 µM; activity change, negative = inhibition: at the top concentration
# Description: The goal of this screen is to discover new antimalarial compounds that act by inhibiting the development of the apicoplast in the malarial parasite Plasmodium falciparum. The biochemical processes that make this organelle essential for erythrocytic stage parasites are not well understood. However, antibiotics such as azithromycin and tetracycline, which target the apicoplast translational machinery, have a potent antimalarial effect.
# We have developed a cell-based assay that measures parasite growth based on the expression of an integrated copy of a firefly luciferase reporter. To detect small molecules that cause this "delayed death" phenotype, erythrocytes infected with the luciferase-expressing parasites were incubated with compounds for either one or two generations, corresponding to 48 and 96 hours, respectively. Compounds that inhibit parasite growth in the second generation, but not the first, should be enriched in antimalarials that target the apicoplast. Growth inhibition is detected by a decrease in luciferase activity.
# Assay Provider: David Fidock and Eric Ekland, Columbia University
# Keywords: NIH Roadmap, MLPCN, MLI, MLSMR, qHTS, NCGC, qHTS, malaria, luciferase, viability
# Four microliters of infected erythrocytes (2% hematocrit, 0.05% parasitemia final concentration) in culture medium were dispensed and the plates incubated for 96 hours at 37 C in 5% CO2. Two microliters of luciferase detection reagent was added and luminescence was detected by a ViewLux (PerkinElmer) reader.
# % is set by controls: 0 for no effect and ±100 for the full control effect; potency is the fitted concentration of half-maximal effect.
SMILES,"activity change, negative = inhibition",Potency
Cc1ccccc1Cn1c2ccccc2c2cnn(CC(=O)NCc3ccco3)c(=O)c21,-25.7%,–
NC(=O)CCN1CCN(S(=O)(=O)/C=C/c2ccccc2)CC1,12.9%,–
Cc1ccccc1CN1CCC(C(=O)Nc2ccc(Oc3cccnc3)cc2)CC1,-25.5%,–
COc1ccc(C(=O)COC(=O)CNC(=O)c2cccs2)cc1Br,-21.6%,–
Cc1ccc(-c2nnc(CN3CCN(C)CC3)o2)cc1,73.6%,–
COc1ccc(N2CCN(Cc3cc(=O)oc4ccc5ccccc5c34)CC2)cc1,0%,–
CCSc1ncnc2c(C#N)c3n(c12)CCCCC3,–,11.7 µM (active)
O=C(NCc1ccco1)c1cnn2c(C(F)(F)F)cc(-c3ccco3)nc12,–,1.65 µM (active)
CC(C)(C)n1ncc2c(=O)n(Cc3c(Cl)cccc3Br)cnc21,-44.3%,–
Cc1cc(/C=N/Nc2ccc([N+](=O)[O-])cn2)c(C)n1-c1cccc(C(=O)O)c1,20.5%,–
COc1ccc2oc(=O)cc(-c3cc4ccccc4o3)c2c1,19.1%,–
O=C(CC(=O)N/N=C\c1ccc(F)cc1)NCCc1ccccc1,2.04%,–
O=C(NCC1CCN(Cc2ccccc2Cl)CC1)Nc1cccc(Cl)c1,–,1.65 µM (active)
Cc1cc(N2CCN(c3ccc(F)cc3)CC2)n2ncnc2n1,33.7%,–
Cc1cc(C)n2nc(C(=O)OC(C)C(=O)c3cc(C)c(C)cc3C)nc2n1 (configuration not stated),46.2%,–
COCCNc1ncnc2c1nc1n2CCCC1,16.5%,–
CCc1ccccc1NC(=O)/C(=C/c1ccccc1)c1ccccc1,–,8.28 µM (active)
CCOCCc1nn2c(=O)cc(CSCC(=O)Nc3cccc(C)c3C)nc2s1,43.5%,–
Cc1ccc(OCCCC(=O)Nc2ccc(S(=O)(=O)Nc3cc(C)nc(C)n3)cc2)cc1,2.09%,–
COc1ccc(CCn2c(-c3ccco3)nc3nc4ccccc4nc32)cc1OC,-6.63%,–
CC1(C)Cc2cccc(OCC(=O)Nc3nccs3)c2O1,-12%,–
COc1ccc(C)cc1S(=O)(=O)N(CC(=O)Nc1cccc([N+](=O)[O-])c1)c1ccc(C)cc1,–,11.7 µM (active)
CC(C)NC(=O)NNc1c(Cl)cncc1Cl,23%,–
O=Cc1cn(Cc2ccccc2)nc1-c1cccnc1,10.1%,–
Cc1ccc(OCC(=O)Nc2nnc(-c3ccco3)s2)cc1,12.4%,–
Cc1ccc2[nH]c(=O)c(CN(C)S(=O)(=O)c3cccc4nonc34)cc2c1,-24.7%,–

SMILES,"activity change, negative = inhibition",Potency
Cc1ccc2oc(=O)c3cnn(CC(=O)N4CCCCCC4)c3c2c1,–,9.28 µM (active)
Cc1nc2ccccc2c(=O)n1Cc1ccc([N+](=O)[O-])cc1,-2.72%,–
COc1ccc(Cl)cc1S(=O)(=O)N1CCC(O)(c2ccc(Cl)cc2)CC1,-2.43%,–
CCN1N=C(c2ccccc2)CCC1=O,49.6%,–
CC1CCCC(NC(=O)c2cc(-c3ccncc3)nc3ccccc23)C1C (configuration not stated),-15.3%,–
CCC1CCCCN1C(=S)Nc1ccc(C(C)=O)cc1 (configuration not stated),22.3%,–
COc1ccc(C(=O)NCCNc2ccc([N+](=O)[O-])cn2)cc1,-0.755%,–
COc1ccc(/C=N/n2nnnc2N)cc1OC,0%,–
CCOC(=O)c1cc(NC(=O)SCC(=O)O)c(C)nc1C,–,7.38 µM (active)
CCOCCCNC(=O)C1(O)c2cc(Br)ccc2NC(=O)N1c1ccc(C)c(C)c1 (configuration not stated),14.5%,–
CCc1ccc(NC(=O)CSc2nc3ccccc3c(=O)n2CCN2CCOCC2)cc1,-19.2%,–
Cc1cccc(NC(=O)COc2ccccc2C)n1,–,2.33 µM (active)
C=CCn1c(Oc2ccc(C(=O)OC)cc2)nc2c1c(=O)n(C)c(=O)n2C,–,5.86 µM (active)
COc1ccc(CNC(=O)CN(Cc2ccccc2Cl)C(=O)c2csnn2)cc1,31.1%,–
O=C(O)CC(CC(=O)N1CCOCC1)c1ccccc1 (configuration not stated),14.1%,–
C/C(=C/c1ccccc1)C(=O)N1CCN(c2ccccc2)CC1,-16%,–
COc1ccccc1C(=O)COC(=O)CNS(=O)(=O)c1ccc(NC(C)=O)cc1,0.583%,–
Cc1ccc(C)c(NC(=O)COC(=O)CSc2ccccc2)c1,-20.2%,–
COc1ccc(-c2csc(Nc3ccccn3)n2)cc1,9.84%,–
CSc1cc(C)[nH]c(=O)n1,0%,–
CNc1ccc([N+](=O)[O-])cc1C(=O)O,-4.06%,–
COc1ccccc1Nc1nc(N)nc(CSC(=S)N2CCOCC2)n1,14.2%,–
CC1C(=O)N(Cc2ccccc2)c2ccccc2N1C(=O)c1ccccc1 (configuration not stated),34.9%,–
CCN(CC)C(=O)c1nc[nH]c1C(=O)N(C)Cc1ccccc1,0%,–
CN(Cc1ccccc1)C(=O)C1CCCN(c2ncnc3c2nc2n3CCCCC2)C1 (configuration not stated),–,14.7 µM (active)
COc1ccc(CCNC(=O)c2cnc(Cl)c(Cl)c2)cc1,4.95%,–
